This is part of a sample that, as a whole, favours compounds with a hit. Of some 83,000 tested, about 20% had one in any assay.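 Cell lines were cultured in 96-well plates, exposed to a single compound concentration, and assessed for percent growth 48 hours later.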 Activity calls are given as the source filed them. How the source made its calls: active means growth percent below 10; inactive means the rest.
Experiments:
Test in all cases: NCI-60 one-dose screen, 48 h (100 = growth as untreated, 0 = no growth, -100 = all killed)
Conditions in all cases: 10 µM unless noted
[1] = tested on: RPMI-8226 leukemia
[2] = tested on: OVCAR-8 ovarian
[3] = tested on: OVCAR-5 ovarian
[4] = tested on: OVCAR-4 ovarian
[5] = tested on: SK-OV-3 ovarian
[6] = tested on: IGROV1 ovarian
[7] = tested on: OVCAR-3 ovarian
[8] = tested on: HS 578T breast
[9] = tested on: NCI/ADR-RES ovarian
[10] = tested on: T-47D breast
[11] = tested on: BT-549 breast
[12] = tested on: MDA-MB-435 melanoma
[13] = tested on: SW-620 colon
[14] = tested on: MCF7 breast
[15] = tested on: HCT-116 colon
[16] = tested on: HCC-2998 colon
[17] = tested on: KM12 colon

Measured: growth

O=C(O)C1CCC(=O)N1C(=O)OCc1ccccc1 (stereo not drawn)
inactive: [1] 88.8% | [2] 96.3% | [3] 92.6% | [4] 101% | [5] 109% | [6] 110% | [7] 118% | [8] 136% | [9] 98.4% | [10] 108% | [11] 112% | [12] 91.3% | [13] 101% | [14] 91.6% | [15] 107% | [16] 104% | [17] 115%

COc1ccc(C2c3ccc4ccccc4c3Oc3nc(C)[nH]c(=O)c32)cc1 (stereo not drawn)
inactive: [1] 102% | [2] 101% | [3] 114% | [4] 113% | [5] 100% | [6] 95.8% | [7] 108% | [8] 96.3% | [9] 93.9% | [10] 92.2% | [11] 109% | [12] 42.4% | [13] 97.4% | [14] 96.1% | [15] 107% | [16] 103% | [17] 98.6%

N=C1CCC(=N)c2c1c(O)c1ccccc1c2O
inactive: [1] 80.2% | [2] 109% | [3] 124% | [4] 95.2% | [5] 84.7% | [6] 80.1% | [7] 73.1% | [8] 82.8% | [9] 119% | [10] 89.5% | [11] 97.1% | [12] 114% | [13] 101% | [14] 138% | [15] 101% | [17] 96.8%

CCCCNC(=O)Oc1ccc2c(=O)c3sc4c(=O)c5ccccc5c(=O)c4c3c(=O)c2c1
active: [1] -41.9% | [2] -20.4% | [3] -73.6% | [4] -95.4% | [5] -93.9% | [6] -25.6% | [7] -69.5% | [8] 2.8% | [9] -19.3% | [10] -38.5% | [11] -90.2% | [12] -88.9% | [13] -75.6% | [14] -59.2% | [15] -15.6% | [16] -87.1% | [17] -29.9%

CC(C)(C)c1ccc(/C=C/C(=O)Nc2ccc(O)cc2)cc1
inactive: [1] 59.8% | [2] 45.7% | [3] 89.8% | [4] 73.8% | [5] 96.8% | [6] 62.2% | [7] 60.4% | [8] 80.4% | [9] 59.9% | [10] 64.4% | [11] 66.6% | [12] 50.9% | [13] 71% | [14] 60.9% | [15] 68.1% | [16] 97% | [17] 36.5%

CS(=O)c1cccc(-c2ccc3nc(N)n(-c4ccc(C(F)(F)F)cc4)c(=O)c3c2)c1 (stereo not drawn)
inactive: [1] 97.4% | [2] 96.3% | [3] 100% | [4] 100% | [5] 102% | [6] 102% | [7] 101% | [8] 88.4% | [9] 103% | [10] 77.1% | [11] 99.4% | [12] 105% | [13] 103% | [14] 104% | [15] 100% | [16] 106% | [17] 98.5%

CN(C)CCCn1c(=O)c2ccccc2c2ccccc21
inactive: [1] 59.9% | [2] 49.8% | [3] 73.3% | [4] 86.3% | [5] 92.3% | [6] 56.2% | [7] 96.5% | [8] 79.3% | [9] 78.3% | [10] 87.9% | [11] 103% | [12] 89% | [13] 42.8% | [14] 58.4% | [15] 26.5% | [16] 68.2% | [17] 75.8%

COc1ccc2[nH]c(O)c(C(=Nc3ccc(N(C)C(=O)CN4CCN(C)CC4)cc3)c3ccccc3)c2c1
active: [5] 5.77% | [8] -16.8%
inactive: [1] 38.8% | [2] 43.9% | [3] 49.2% | [4] 47.1% | [6] 22.5% | [7] 75.9% | [9] 82.2% | [10] 53.4% | [11] 35.8% | [12] 42.3% | [13] 16.8% | [14] 29% | [15] 11.1% | [16] 34.3% | [17] 18.2%

Nc1n[nH]c2cc(F)c([C@@H]3Nc4c(F)cc5[nH]ncc5c4[C@H]4C5CCC(C5)[C@@H]34)cc12 (stereo partly drawn)
active: [1] 5.57% | [7] 8.71% | [11] -0.757% | [12] -33.4% | [15] -21.2% | [16] 7.27% | [17] -40.5%
inactive: [2] 29.2% | [3] 35.1% | [4] 44.2% | [5] 34% | [6] 17.2% | [8] 26.8% | [9] 11.8% | [10] 83.8% | [13] 26.8% | [14] 21.6%

Cc1ccccc1NC(=O)N/C(N)=N/c1nc(C)c(C)s1
active: [1] 6% | [7] -1.03% | [9] 9.02% | [12] -46.9%
inactive: [2] 30.8% | [3] 41.4% | [4] 49.7% | [5] 45.2% | [6] 36.2% | [8] 23.6% | [10] 36.2% | [11] 66.3% | [13] 25% | [14] 21.4% | [15] 21.7% | [16] 22.1% | [17] 35%

CCN1C(=O)N(CC)C2C1NN=c1s/c(=C\c3cccs3)c(=O)n12 (stereo not drawn)
inactive: [1] 37.7% | [2] 16.9% | [3] 41.3% | [4] 53.2% | [5] 45.6% | [6] 27.4% | [8] 22.5% | [10] 60.6% | [11] 19.8% | [13] 20.9% | [14] 19.9% | [15] 15.4% | [16] 21% | [17] 19.8%
active: [7] -17.5% | [9] -16.5% | [12] -31.8%

CCN(CC)c1ccc(C(=O)c2ccc(N(CC)CC)cc2)cc1
active: [5] -1.44% | [7] -20.3% | [9] -27.8% | [11] 4.9% | [12] 0.459%
inactive: [1] 20.8% | [2] 32.2% | [3] 40.8% | [4] 61.4% | [6] 37.3% | [8] 36.2% | [10] 20.1% | [13] 26.4% | [14] 13.5% | [15] 10.2% | [17] 25.1%

COc1ccc(C2CC(c3cccc(OC)c3)=NN2C(=O)c2cc(OC)c(OC)c(OC)c2)cc1 (stereo not drawn)
active: [7] -55.7% | [8] -13.5% | [9] -30.4% | [12] -58.8% | [16] -10.3%
inactive: [1] 15% | [2] 43.9% | [3] 44.5% | [4] 56.6% | [5] 33.7% | [6] 27.9% | [10] 29% | [11] 39.5% | [13] 22.5% | [14] 16.2% | [15] 15.3% | [17] 15.4%

COc1cccc(-c2nc3sccn3c2/C=C/C(=O)c2ccc(C(F)(F)F)cc2)c1
inactive: [1] 46.5% | [2] 81.1% | [3] 92.5% | [4] 92.9% | [5] 77.3% | [6] 92.8% | [7] 78.9% | [8] 80% | [9] 89.8% | [10] 64.1% | [11] 87.3% | [12] 73.3% | [13] 66.3% | [14] 65% | [15] 48.4% | [16] 102% | [17] 73.1%

O=C(Nc1ccc(-n2cc(-c3ccncc3)c(-c3ccc(Cl)c(O)c3)n2)cc1)N1CCOCC1
inactive: [1] 106% | [2] 105% | [3] 101% | [4] 104% | [5] 96.4% | [6] 97.3% | [7] 109% | [8] 105% | [9] 106% | [10] 83.9% | [11] 100% | [12] 104% | [13] 113% | [14] 101% | [15] 94.8% | [16] 109% | [17] 100%

COc1ccc(-c2cc(-c3cc(OC)c(OC)c(OC)c3)c(C#N)c(N3CCOCC3)n2)cc1O
inactive: [2] 56.3% | [3] 20.5% | [4] 89.6% | [5] 81.2% | [6] 59.3% | [7] 27.4% | [8] 41.7% | [10] 78.3% | [11] 48.3% | [12] 28.3% | [13] 23.1% | [14] 36.2% | [15] 49.1% | [17] 17.4%
active: [1] -23.8% | [9] -51.5%

CCN(CC)c1ccc2nc3c4ccccc4c(=NC(=O)c4ccccc4-c4c5ccc(N(CC)CC)cc5[o+]c5cc(N(CC)CC)ccc45)cc-3oc2c1
active: [1] 1.89% | [4] -47.4% | [6] -66.6% | [7] -50.1% | [12] -86.2% | [13] -38.7% | [14] -87.6% | [15] -26.8% | [17] -3%
inactive: [2] 43.8% | [3] 73% | [5] 78.9% | [8] 63.3% | [9] 51.5% | [10] 63.6% | [11] 60.1% | [16] 15.9%

Cc1ccc(Cc2cnc(NC(=O)c3ccc4noc(-c5ccccc5)c4c3)s2)cc1
inactive: [1] 79.3% | [2] 89.1% | [3] 105% | [4] 86.4% | [5] 108% | [6] 96.3% | [7] 107% | [8] 95.7% | [9] 92.5% | [10] 78.7% | [11] 99.6% | [12] 85.8% | [13] 89.1% | [14] 69.8% | [15] 86.7% | [16] 99.7% | [17] 91.3%
